# Reference: PubChem BioAssay (EPA / NIEHS)
# Inconclusive results are not listed. Active and inactive are the calls of the source. Rule for the calls, unless noted: active = hit-call score of the fitted dose curve at least 0.9, where 1 is the maximum; inconclusive = response in the unintended direction; inactive = score below 0.9.
# Assays:
# [1] = ATG_TCF_b_cat_CIS: Attagene CIS-FACTORIAL HepG2 Assay for human T-Cell-Factor with beta-catenin (TCF/b-cat) (AID 2282965; active = hit-call score of the fitted dose curve at least 0.9, where 1 is the maximum; inactive = score below 0.9); settings: HepG2 TCF/beta-catenin cis-reporter transcription, actives raise or lower the signal
# How it was run: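 HepG2 cells transiently transfected with cis-promoter-driven multiplexed reporter units; reporter mRNA measured 24 h after dosing by RT-PCR, FAM labelling, HpaI digestion and capillary electrophoresis. Bidirectional fitting relative to DMSO baseline.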
# [2] = ATG_VDRE_CIS: Attagene CIS-FACTORIAL HepG2 Assay for human Vitamin D Receptor Element (VDRE) (AID 2282968; active = hit-call score of the fitted dose curve at least 0.9, where 1 is the maximum; inactive = score below 0.9); settings: HepG2 VDRE cis-reporter transcription, actives raise or lower the signal
# How it was run: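 Transient MRTU transfection of HepG2, 24 h compound exposure. Readout: reporter transcripts via RT-PCR and capillary electrophoresis, fluorescence. Bidirectional fit vs DMSO.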
# [3] = biological target: X-box-binding protein 1 (Homo sapiens) (UniProt P17861); assay: ATG_Xbp1_CIS: Attagene CIS-FACTORIAL HepG2 Assay for human X-box Binding Protein 1 (XBP1) (AID 2282972; active = hit-call score of the fitted dose curve at least 0.9, where 1 is the maximum; inactive = score below 0.9); settings: HepG2 XBP1 cis-element reporter, Attagene multiplex; actives raise or lower the signal
# X-box-binding protein 1 (Homo sapiens), sequence (P17861 whole entry, looked up): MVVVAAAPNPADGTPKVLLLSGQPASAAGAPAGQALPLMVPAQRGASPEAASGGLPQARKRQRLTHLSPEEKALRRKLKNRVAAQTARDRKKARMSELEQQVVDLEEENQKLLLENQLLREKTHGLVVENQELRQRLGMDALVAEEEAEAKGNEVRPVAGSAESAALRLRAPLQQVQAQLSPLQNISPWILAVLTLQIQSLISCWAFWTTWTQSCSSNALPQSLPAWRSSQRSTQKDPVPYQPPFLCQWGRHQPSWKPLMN
# How it was run: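 Reporter transcripts were quantified by RT-PCR with fluorescent primer extension and capillary electrophoresis after 24 h chemical exposure. Cells: transiently transfected HepG2 carrying cis-regulated reporter constructs; data fitted bidirectionally relative to DMSO.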
# [4] = ATG_M_19_TRANS: Attagene TRANS-FACTORIAL HepG2 Assay for M19 Transcription Factor (Internal Marker) (AID 2282974); settings: HepG2 Attagene TRANS-FACTORIAL M19 internal marker reporter
# How it was run: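 Measured here: internal-marker reporter transcript from HepG2 cells transfected with MRTUs, harvested at 24 h. cDNA PCR products were 6-FAM labelled by primer extension, cut with HpaI for 2 h at 37 C, and resolved by CE.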
# [5] = ATG_GAL4_TRANS: Attagene TRANS-FACTORIAL HepG2 Assay for GAL4 (Internal Marker) (AID 2282976); settings: HepG2 Attagene TRANS GAL4 internal marker reporter
# How it was run: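 Fluorescence from capillary electrophoresis of labelled RT-PCR products quantifies reporter mRNA induction after 24 h dosing of HepG2 cells carrying transfected GAL4-UAS reporter transcription units. Vehicle DMSO serves as baseline.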
# [6] = biological target: Glucocorticoid receptor (Homo sapiens) (UniProt P04150); assay: ATG_GR_TRANS: Attagene TRANS-FACTORIAL HepG2 Assay for human Glucocorticoid Receptor (GR) (AID 2282978); settings: HepG2 Attagene TRANS GR reporter, mRNA transcription;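 note: activators score as hits since higher reporter transcript over DMSO is fitted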
# Glucocorticoid receptor (Homo sapiens), sequence (P04150 whole entry, looked up, the tested form may be a part): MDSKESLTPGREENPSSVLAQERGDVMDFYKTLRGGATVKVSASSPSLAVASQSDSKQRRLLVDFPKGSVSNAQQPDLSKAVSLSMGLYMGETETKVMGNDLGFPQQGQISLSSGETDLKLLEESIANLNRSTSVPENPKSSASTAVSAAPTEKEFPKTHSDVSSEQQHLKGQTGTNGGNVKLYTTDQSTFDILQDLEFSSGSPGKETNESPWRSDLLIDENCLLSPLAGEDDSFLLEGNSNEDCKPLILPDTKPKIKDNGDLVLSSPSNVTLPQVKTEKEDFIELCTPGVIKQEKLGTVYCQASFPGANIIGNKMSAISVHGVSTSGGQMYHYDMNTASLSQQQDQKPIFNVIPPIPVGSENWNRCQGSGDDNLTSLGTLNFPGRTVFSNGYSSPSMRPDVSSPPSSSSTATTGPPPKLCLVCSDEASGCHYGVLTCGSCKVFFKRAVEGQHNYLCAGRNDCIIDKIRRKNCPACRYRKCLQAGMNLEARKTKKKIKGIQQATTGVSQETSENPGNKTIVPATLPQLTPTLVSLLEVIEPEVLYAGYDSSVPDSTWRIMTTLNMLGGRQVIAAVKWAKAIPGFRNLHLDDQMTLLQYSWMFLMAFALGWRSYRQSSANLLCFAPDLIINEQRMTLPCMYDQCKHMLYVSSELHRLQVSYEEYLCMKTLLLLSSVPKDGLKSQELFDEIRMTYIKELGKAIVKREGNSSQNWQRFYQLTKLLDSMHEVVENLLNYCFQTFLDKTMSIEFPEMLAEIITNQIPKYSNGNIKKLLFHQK
# How it was run: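 Measurement of GAL4-UAS-driven reporter mRNA in human HepG2 liver cells 24 h post-dosing, using RT-PCR with fluorescent labelling and capillary electrophoresis; the transfected constructs report exogenous NR-GAL4 chimera activity, fitted upward against DMSO.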
# [7] = biological target: Oxysterols receptor LXR-beta (Homo sapiens) (UniProt P55055); assay: ATG_LXRb_TRANS: Attagene TRANS-FACTORIAL HepG2 Assay for human Liver X Receptor beta (LXRb) (AID 2282981); settings: HepG2 Attagene TRANS GAL4-LXRb reporter, mRNA
# Oxysterols receptor LXR-beta (Homo sapiens), sequence (P55055 whole entry, looked up, the tested form may be a part): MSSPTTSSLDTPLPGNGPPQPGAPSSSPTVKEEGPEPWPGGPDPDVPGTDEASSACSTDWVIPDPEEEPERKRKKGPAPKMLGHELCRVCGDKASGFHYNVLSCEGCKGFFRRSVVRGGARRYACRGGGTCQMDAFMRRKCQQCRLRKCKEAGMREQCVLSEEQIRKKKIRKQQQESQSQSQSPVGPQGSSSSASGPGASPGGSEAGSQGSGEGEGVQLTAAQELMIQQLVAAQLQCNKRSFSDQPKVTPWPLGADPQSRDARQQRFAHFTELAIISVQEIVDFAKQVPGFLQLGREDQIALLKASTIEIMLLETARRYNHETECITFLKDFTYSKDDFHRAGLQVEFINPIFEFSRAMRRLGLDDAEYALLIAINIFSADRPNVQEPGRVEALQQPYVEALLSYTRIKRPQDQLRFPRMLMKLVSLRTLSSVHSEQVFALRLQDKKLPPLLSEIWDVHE
# How it was run: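 Readout: fluorescent reporter mRNA fragments resolved by capillary electrophoresis after RT-PCR. System: transiently transfected human HepG2, exogenous LXRb-Gal4 chimera driving GAL4-UAS reporter, 24 h dosing. Activity fitted upward against DMSO baseline.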
# [8] = ATG_TGFb_CIS: Attagene CIS-FACTORIAL HepG2 Assay for human Transforming Growth Factor (TGF) (AID 2282967; active = hit-call score of the fitted dose curve at least 0.9, where 1 is the maximum; inactive = score below 0.9); settings: HepG2 Attagene CIS TGFb reporter, mRNA transcription; actives raise or lower the signal
# How it was run: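 Endogenous TGFB1-linked transcription factor activity read as reporter mRNA via RT-PCR and capillary electrophoresis, 24 h after dosing transiently transfected HepG2 cells. Gain or loss of signal fitted relative to DMSO.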
# [9] = biological target: Estrogen receptor (Homo sapiens) (UniProt P03372); assay: ATG_ERa_TRANS: Attagene TRANS-FACTORIAL HepG2 Assay for human Estrogen Receptor alpha (ERa) (AID 2282970); settings: HepG2 Attagene TRANS ERa GAL4 reporter, mRNA
# Estrogen receptor (Homo sapiens), sequence (P03372 whole entry, looked up, the tested form may be a part): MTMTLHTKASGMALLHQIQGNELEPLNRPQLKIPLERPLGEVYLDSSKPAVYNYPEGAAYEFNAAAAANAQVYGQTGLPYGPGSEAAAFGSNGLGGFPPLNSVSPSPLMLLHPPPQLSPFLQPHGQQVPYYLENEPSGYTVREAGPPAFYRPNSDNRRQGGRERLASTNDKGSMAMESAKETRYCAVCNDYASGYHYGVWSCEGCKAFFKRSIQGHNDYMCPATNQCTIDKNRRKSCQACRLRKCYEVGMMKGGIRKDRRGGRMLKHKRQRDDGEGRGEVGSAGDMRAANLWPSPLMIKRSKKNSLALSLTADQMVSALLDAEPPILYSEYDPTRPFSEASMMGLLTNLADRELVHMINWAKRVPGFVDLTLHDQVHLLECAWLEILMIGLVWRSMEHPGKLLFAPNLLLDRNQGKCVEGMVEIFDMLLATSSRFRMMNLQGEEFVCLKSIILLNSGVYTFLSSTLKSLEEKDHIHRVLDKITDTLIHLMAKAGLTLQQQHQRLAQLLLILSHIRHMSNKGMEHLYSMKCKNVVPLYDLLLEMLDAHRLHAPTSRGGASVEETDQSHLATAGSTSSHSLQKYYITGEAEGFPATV
# How it was run: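 Transfected HepG2 cells carrying GAL4-UAS-driven reporter units were dosed for 24 hours. Total RNA was reverse-transcribed, reporter sequences PCR-amplified, FAM-labelled, HpaI-digested and resolved by capillary electrophoresis. Increases over DMSO control defined activity.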
# [10] = biological target: Hepatocyte nuclear factor 4-alpha (Homo sapiens) (UniProt P41235); assay: ATG_HNF4a_TRANS: Attagene TRANS-FACTORIAL HepG2 Assay for human Hepatocyte Nuclear Factor 4 alpha (HNF4a) (AID 2282982); settings: HepG2 HNF4a transactivation reporter, mRNA readout
# Hepatocyte nuclear factor 4-alpha (Homo sapiens), sequence (P41235 whole entry, looked up): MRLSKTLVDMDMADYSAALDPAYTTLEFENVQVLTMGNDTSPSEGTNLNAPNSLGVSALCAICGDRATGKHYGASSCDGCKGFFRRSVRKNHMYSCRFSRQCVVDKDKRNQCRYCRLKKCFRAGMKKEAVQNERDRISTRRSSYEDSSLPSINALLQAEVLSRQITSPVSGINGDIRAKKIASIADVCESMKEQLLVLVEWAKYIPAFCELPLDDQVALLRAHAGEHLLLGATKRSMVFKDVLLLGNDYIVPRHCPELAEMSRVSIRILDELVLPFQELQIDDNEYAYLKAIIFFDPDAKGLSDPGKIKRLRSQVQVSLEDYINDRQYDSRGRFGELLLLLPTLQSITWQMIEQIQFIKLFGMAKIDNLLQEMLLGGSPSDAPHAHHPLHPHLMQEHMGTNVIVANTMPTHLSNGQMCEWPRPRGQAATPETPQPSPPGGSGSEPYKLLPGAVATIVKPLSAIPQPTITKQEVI
# How it was run: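 Transient MRTU transfection of HepG2, 24 h dosing. Readout: reporter mRNA via RT-PCR + capillary electrophoresis, fluorescence; activity fit upward relative to DMSO control.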
# [11] = ATG_M_32_TRANS: Attagene TRANS-FACTORIAL HepG2 Assay for M32 Transcription Factor (Internal Marker) (AID 2282984); settings: HepG2 Attagene TRANS M32 internal marker reporter;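 note: transcript level of a background control reporter unit measured by RT-PCR and capillary electrophoresis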
# How it was run: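 Read-out: fluorescent reporter cDNA fragments resolved by capillary electrophoresis after RT-PCR of total RNA. Transfected HepG2 cells were exposed to chemical for 24 h. Activity scored in the positive direction relative to DMSO.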
# [12] = biological target: Nuclear receptor subfamily 4 group A member 2 (Homo sapiens) (UniProt P43354); assay: ATG_NURR1_TRANS: Attagene TRANS-FACTORIAL HepG2 Assay for human Nuclear Receptor Related Protein 1 (NURR1) (AID 2282985); settings: HepG2 Attagene TRANS reporter, mRNA readout
# Nuclear receptor subfamily 4 group A member 2 (Homo sapiens), sequence (P43354 whole entry, looked up, the tested form may be a part): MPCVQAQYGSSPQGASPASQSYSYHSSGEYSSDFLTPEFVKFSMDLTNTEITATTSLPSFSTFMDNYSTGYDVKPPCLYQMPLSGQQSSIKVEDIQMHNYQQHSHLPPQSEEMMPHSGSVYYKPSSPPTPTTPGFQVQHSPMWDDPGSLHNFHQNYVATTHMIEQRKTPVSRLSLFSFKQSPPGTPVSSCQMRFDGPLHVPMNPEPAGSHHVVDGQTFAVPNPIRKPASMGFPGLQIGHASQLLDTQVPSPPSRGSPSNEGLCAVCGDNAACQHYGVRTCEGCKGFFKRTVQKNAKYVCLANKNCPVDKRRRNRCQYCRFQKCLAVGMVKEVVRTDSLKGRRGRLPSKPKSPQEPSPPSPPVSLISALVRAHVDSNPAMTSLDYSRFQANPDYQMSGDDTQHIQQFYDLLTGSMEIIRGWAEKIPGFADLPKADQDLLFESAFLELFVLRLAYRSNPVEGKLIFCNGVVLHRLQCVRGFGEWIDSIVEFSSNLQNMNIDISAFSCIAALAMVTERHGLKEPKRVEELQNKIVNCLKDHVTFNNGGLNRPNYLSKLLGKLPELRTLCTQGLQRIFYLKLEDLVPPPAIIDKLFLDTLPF
# How it was run: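 Read-out: reporter mRNA induction by RT-PCR plus capillary electrophoresis with fluorescence detection, after 24 h dosing of transfected HepG2 cells. Exogenous NR-Gal4 chimera activity drives GAL4-UAS reporter; activity fitted upward versus DMSO.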
# [13] = biological target: Transcriptional activator Myb (Homo sapiens) (UniProt P10242); assay: ATG_Myb_CIS: Attagene CIS-FACTORIAL HepG2 Assay for human Myeloblastosis (Myb) Proto-Oncogene Transcription Factor (AID 2282986; active = hit-call score of the fitted dose curve at least 0.9, where 1 is the maximum; inactive = score below 0.9); settings: HepG2 Attagene CIS-FACTORIAL Myb reporter transcription; actives raise or lower the signal
# Transcriptional activator Myb (Homo sapiens), sequence (P10242 whole entry, looked up): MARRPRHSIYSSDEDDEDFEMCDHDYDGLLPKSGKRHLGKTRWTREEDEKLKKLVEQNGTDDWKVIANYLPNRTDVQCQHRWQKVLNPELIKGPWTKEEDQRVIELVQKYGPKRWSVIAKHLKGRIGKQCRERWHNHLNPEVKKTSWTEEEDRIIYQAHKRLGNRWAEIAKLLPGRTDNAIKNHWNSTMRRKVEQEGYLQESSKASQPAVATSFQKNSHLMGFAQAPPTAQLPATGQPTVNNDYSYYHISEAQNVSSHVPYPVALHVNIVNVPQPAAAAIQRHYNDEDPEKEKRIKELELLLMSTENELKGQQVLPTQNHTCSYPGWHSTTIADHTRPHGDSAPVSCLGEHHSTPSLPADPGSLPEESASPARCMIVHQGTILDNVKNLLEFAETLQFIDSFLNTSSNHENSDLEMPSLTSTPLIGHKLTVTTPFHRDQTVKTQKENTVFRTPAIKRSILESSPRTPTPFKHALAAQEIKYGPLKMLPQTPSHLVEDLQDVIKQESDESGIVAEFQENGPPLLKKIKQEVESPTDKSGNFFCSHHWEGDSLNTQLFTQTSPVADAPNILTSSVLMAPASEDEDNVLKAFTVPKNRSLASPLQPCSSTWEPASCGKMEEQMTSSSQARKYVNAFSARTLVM
# How it was run: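 Fluorescence signals from capillary electrophoresis of RT-PCR-amplified reporter cDNA give the read-out. Cells: HepG2 transfected with multiple cis-regulated reporter units. Exposure lasts 24 hours; DMSO defines baseline for gain or loss of signal.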
# [14] = biological target: Bile acid receptor (Homo sapiens) (UniProt Q96RI1); assay: ATG_FXR_TRANS: Attagene TRANS-FACTORIAL HepG2 Assay for Farnesoid X Receptor (FXR) (AID 2282979); settings: HepG2 Attagene TRANS FXR-GAL4 reporter transcription;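 note: hits raise reporter mRNA above DMSO so AC50 marks FXR activation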
# Bile acid receptor (Homo sapiens), sequence (Q96RI1 whole entry, looked up, the tested form may be a part): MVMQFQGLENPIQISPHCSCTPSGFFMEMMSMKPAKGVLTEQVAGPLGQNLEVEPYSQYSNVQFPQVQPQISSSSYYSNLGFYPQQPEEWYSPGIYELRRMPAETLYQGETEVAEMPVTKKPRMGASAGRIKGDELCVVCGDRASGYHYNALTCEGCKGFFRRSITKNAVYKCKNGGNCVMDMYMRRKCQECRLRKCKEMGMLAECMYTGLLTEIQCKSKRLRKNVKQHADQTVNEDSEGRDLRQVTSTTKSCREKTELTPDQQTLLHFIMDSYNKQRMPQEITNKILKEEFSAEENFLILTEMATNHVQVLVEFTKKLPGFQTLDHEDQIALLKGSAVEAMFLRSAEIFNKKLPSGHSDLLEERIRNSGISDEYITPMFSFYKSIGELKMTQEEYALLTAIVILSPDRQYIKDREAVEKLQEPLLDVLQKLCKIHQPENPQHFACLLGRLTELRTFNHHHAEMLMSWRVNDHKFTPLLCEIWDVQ
# How it was run: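 Chimeric FXR-GAL4 activity in transiently transfected human HepG2 liver cells is scored as induction of reporter mRNA after 24 h of dosing. Detection uses RT-PCR with fluorescent labelling and capillary electrophoresis, with DMSO serving as baseline.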
# [15] = ATG_M_06_TRANS: Attagene TRANS-FACTORIAL HepG2 Assay for M06 Transcription Factor (Internal Marker) (AID 2282983); settings: HepG2 Attagene TRANS M06 internal marker reporter
# How it was run: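 Human liver HepG2 cells bearing transiently transfected chimeric NR-GAL4 reporter units were treated with chemicals for 24 h. Total RNA was reverse-transcribed, reporter sequences amplified and labelled, then quantified by capillary electrophoresis. Activity was fitted upward relative to DMSO.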
# [16] = biological target: Oxysterols receptor LXR-alpha (Homo sapiens) (UniProt Q13133); assay: ATG_LXRa_TRANS: Attagene TRANS-FACTORIAL HepG2 Assay for human Liver X Receptor alpha (LXRa) (AID 2282980); settings: HepG2 Attagene TRANS reporter, LXRa transactivation
# Oxysterols receptor LXR-alpha (Homo sapiens), sequence (Q13133 whole entry, looked up): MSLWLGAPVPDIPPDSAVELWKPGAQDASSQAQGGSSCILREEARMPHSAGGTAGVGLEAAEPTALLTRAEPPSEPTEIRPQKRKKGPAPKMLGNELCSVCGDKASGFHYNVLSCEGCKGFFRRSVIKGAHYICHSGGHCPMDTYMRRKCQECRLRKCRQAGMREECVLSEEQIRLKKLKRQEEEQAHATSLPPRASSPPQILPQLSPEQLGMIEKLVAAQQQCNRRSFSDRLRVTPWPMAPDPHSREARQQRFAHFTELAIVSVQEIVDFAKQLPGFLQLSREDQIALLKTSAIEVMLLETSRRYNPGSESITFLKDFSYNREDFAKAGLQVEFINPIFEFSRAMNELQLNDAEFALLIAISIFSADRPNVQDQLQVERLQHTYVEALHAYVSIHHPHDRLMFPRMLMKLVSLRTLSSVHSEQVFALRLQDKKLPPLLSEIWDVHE
# How it was run: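 Transient HepG2 transfectants, 24 h dosing, RT-PCR/CE mRNA reporter quantitation; gain-of-signal vs DMSO.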
# [17] = ATG_TAL_CIS: Attagene CIS-FACTORIAL HepG2 Assay for human TAL Basal Promoter (AID 2282966; active = hit-call score of the fitted dose curve at least 0.9, where 1 is the maximum; inactive = score below 0.9;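 note: background control endpoint measuring basal TAL promoter reporter mRNA not a specific factor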); settings: HepG2 Attagene cis-factorial TAL promoter reporter; actives raise or lower the signal
# How it was run: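 Endogenous transcription-factor activity is sensed in HepG2 cells through transfected cis-promoter reporter constructs. After 24 h dosing, reporter transcripts are quantified by RT-PCR and capillary electrophoresis. Gain or loss of signal is fitted relative to DMSO.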
# [18] = biological target: Nuclear receptor subfamily 1 group I member 3 (Homo sapiens) (UniProt Q14994); assay: ATG_CAR_TRANS: Attagene TRANS-FACTORIAL HepG2 Assay for human Constitutive Androstane Receptor (CAR) (AID 2282969); settings: HepG2 Attagene TRANS-FACTORIAL CAR reporter;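 note: activators raise reporter mRNA above DMSO so AC50 marks induction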
# How it was run: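 Transiently transfected HepG2, multiplex TRANS reporters (CAR-Gal4 chimera driving GAL4-UAS reporter). 24 h dosing. Readout: reporter transcript by RT-PCR + capillary electrophoresis, fluorescence intensity; positive direction vs DMSO.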
structure (smiles),measurement,setting,value
CCOC(=O)CC(=O)c1ccccc1,outcome,[1],inactive
same,outcome,[2],inactive
same,outcome,[3],inactive
same,outcome,[4],inactive
same,outcome,[5],inactive
same,outcome,[6],inactive
same,outcome,[7],inactive
COCC(=O)O,outcome,[1],inactive
same,outcome,[8],inactive
same,outcome,[9],inactive
same,outcome,[3],inactive
same,outcome,[6],inactive
same,outcome,[10],inactive
same,outcome,[11],inactive
same,outcome,[12],inactive
same,outcome,[13],inactive
CC1(C)CC(O)CC(C)(C)N1[O],outcome,[1],inactive
same,outcome,[8],inactive
same,outcome,[3],inactive
same,outcome,[5],inactive
same,outcome,[14],inactive
same,outcome,[7],inactive
same,outcome,[10],inactive
same,outcome,[15],inactive
same,outcome,[12],inactive
same,outcome,[13],inactive
C=CC(=O)OCCCCCCCC(C)C,outcome,[1],inactive
same,AC50,[8],55 µM (active)
same,outcome,[9],inactive
same,outcome,[3],inactive
same,outcome,[5],inactive
same,outcome,[14],inactive
same,outcome,[16],inactive
same,outcome,[7],inactive
same,outcome,[15],inactive
same,outcome,[13],inactive
CC(=O)CCC1=C(C)CCCC1(C)C,outcome,[17],inactive
same,outcome,[8],inactive
same,outcome,[2],inactive
same,outcome,[18],inactive
same,AC50,[9],13 µM (active)
same,outcome,[3],inactive
same,outcome,[16],inactive
same,outcome,[7],inactive
same,outcome,[15],inactive
same,outcome,[12],inactive
same,outcome,[13],inactive
C[N+](C)(C)CCCNS(=O)(=O)C(F)(F)C(F)(F)C(F)(F)C(F)(F)C(F)(F)C(F)(F)C(F)(F)C(F)(F)F,outcome,[1],inactive
same,AC50,[8],60.6 µM (active)
same,outcome,[2],inactive
same,outcome,[9],inactive
same,outcome,[3],inactive
same,outcome,[4],inactive
same,outcome,[5],inactive
same,outcome,[6],inactive
same,outcome,[14],inactive
same,outcome,[10],inactive
same,outcome,[12],inactive
same,outcome,[13],inactive
